About 79,000 compounds went through this panel and 15% of them were active in at least one assay; those are over-represented in the sample as a whole. Values without a mark were called inactive. Calls of active or inactive are those of the source. No stated cut-off is given here; in the data, active means growth inhibition above about 70%; inactive means the rest.
Assays:
[1] = NCI Yeast Anticancer Drug Screen. Data for the rad52 strain (AID 147);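 further: 0% = growth of vehicle-treated control cultures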; conditions: S. cerevisiae rad52 mutant growth inhibition, hits give high values
In short: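 Growth of repair-deficient yeast cells was compared between compound-treated and vehicle-treated cultures to give percent inhibition.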

[2] = NCI Yeast Anticancer Drug Screen. Data for the wt1 strain (AID 149);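 further: 0% = growth of vehicle-treated wt1 cultures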; conditions: S. cerevisiae wt1 strain (SPY 50644) growth inhibition, hits give high values
In short: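 The wt1 strain was treated with compounds, and growth was compared with vehicle-treated cultures to give inhibition.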

[3] = NCI Yeast Anticancer Drug Screen. Data for the rad50EPP+ strain (AID 151);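 further: 0% = growth of vehicle-treated control cultures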; conditions: S. cerevisiae rad50 mutant strain, hits give high values
In short: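 Measured: growth inhibition of rad50EPP+ yeast. Reference: vehicle-treated controls. Screen uses strains with defined genetic alterations in DNA damage repair or cell cycle control.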

[4] = NCI Yeast Anticancer Drug Screen. Data for the mgt1 strain (AID 153); conditions: S. cerevisiae mgt1 mutant growth inhibition, hits give high values
In short: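 Compounds were applied to mgt1 mutant yeast, and growth was then compared against vehicle-treated control cultures to give percent inhibition.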

[5] = NCI Yeast Anticancer Drug Screen. Data for the rad50 strain (AID 155);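 further: 0% = growth of vehicle-only cultures of the same strain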; conditions: S. cerevisiae rad50 strain growth inhibition, hits give high values
In short: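 Cells are treated with compound, grown, and their growth is then scored against vehicle-only cultures of the same repair-deficient yeast strain.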

[6] = NCI Yeast Anticancer Drug Screen. Data for the mec2-1 strain (AID 157); conditions: S. cerevisiae mec2-1 strain, hits give high values
In short: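 Compounds were applied to mec2-1 yeast cells. Their growth was then compared with that of vehicle-treated cultures to give growth inhibition.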

[7] = NCI Yeast Anticancer Drug Screen. Data for the rad14 strain (AID 159);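 further: 0% = growth of vehicle-treated control cultures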; conditions: S. cerevisiae rad14 strain growth inhibition, hits give high values
In short: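 Readout: yeast growth inhibition, referenced to vehicle-only cultures. Strain bears a defined alteration in DNA damage repair.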

[8] = NCI Yeast Anticancer Drug Screen. Data for the sgs1 mgt1 strain (AID 161);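 further: 0% = growth of cultures given vehicle only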; conditions: S. cerevisiae sgs1 mgt1 strain, hits give high values
In short: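 Growth of a repair-deficient yeast mutant was monitored after compound treatment and expressed as inhibition relative to vehicle-treated cultures.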

[9] = NCI Yeast Anticancer Drug Screen. Data for the CLN2oe strain (AID 163);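 further: 0% = growth of vehicle-only control cultures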; conditions: S. cerevisiae CLN2oe strain, hits give high values
In short: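 Cells of an engineered yeast line with disturbed cell-cycle regulation are treated with compound. Inhibition of growth is then calculated relative to the vehicle-treated reference.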

[10] = NCI Yeast Anticancer Drug Screen. Data for the cln2 rad14 strain (AID 165);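 further: 0% = growth equal to vehicle treated cultures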; conditions: S. cerevisiae cln2 rad14 strain, hits give high values
In short: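 Strain: cln2 rad14 yeast, altered in cell cycle control and DNA damage repair. Read-out: growth inhibition vs vehicle.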

[11] = NCI Yeast Anticancer Drug Screen. Data for the bub3 strain (AID 167); conditions: S. cerevisiae bub3 mutant strain, hits give high values
In short: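 Part of a panel of yeast mutants defective in DNA damage repair or cell cycle regulation. Each strain is grown with compound, and inhibition is calculated relative to solvent-treated cultures.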

[12] = NCI Yeast Anticancer Drug Screen. Data for the wt2 strain (AID 169);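 further: 0% = growth of vehicle-treated yeast cultures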; conditions: S. cerevisiae wt2 strain growth inhibition, hits give high values
In short: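 Growth of compound-treated yeast is measured and expressed as inhibition relative to vehicle-only controls.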

[13] = NCI Yeast Anticancer Drug Screen. Data for the mlh1 strain (AID 171);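 further: 0% = growth of vehicle-treated control cultures of the same strain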; conditions: S. cerevisiae mlh1 strain growth inhibition, hits give high values
In short: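 Test agents were incubated with yeast bearing a defined DNA damage repair or cell cycle control alteration; values are growth inhibition normalised to vehicle-treated cultures.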

[14] = NCI Yeast Anticancer Drug Screen. Data for the sgs1 strain (AID 173);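 further: 0% = growth of vehicle-only control cultures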; conditions: S. cerevisiae sgs1 mutant, hits give high values
In short: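 Strain with an altered DNA repair or cell cycle pathway exposed to compound. Growth then measured. Value = inhibition versus vehicle control.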

[15] = NCI Yeast Anticancer Drug Screen. Data for the mlh1 rad18 strain (AID 175); conditions: S. cerevisiae mlh1 rad18 strain growth inhibition, hits give high values
In short: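 A repair-deficient yeast strain is exposed to test compound, and growth is scored relative to vehicle-treated controls.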

[16] = NCI Yeast Anticancer Drug Screen. Data for the rad18 strain (AID 177); conditions: S. cerevisiae rad18 mutant growth inhibition, hits give high values
In short: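 DNA-repair-defective yeast; compound treatment; growth inhibition scored against vehicle.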

[17] = at 5.0 µM (retest, dose inferred, filed as 0.5)
[18] = at 50.0 µM (retest, dose inferred, filed as 5.0)

Which results are given for CC(=O)[O][Bi]([c]1ccccc1)[c]1ccccc1?
growth inhibition ([1]; at 1.2 µM): 31%; growth inhibition ([1]; at 3.7 µM): 41%; growth inhibition ([1]; at 11.0 µM): 72% (active); growth inhibition ([1]; at 33.0 µM): 91% (active); growth inhibition ([1]; at 100.0 µM): 94% (active); growth inhibition ([2]; at 1.2 µM): 2%; growth inhibition ([2]; at 3.7 µM): 11%; growth inhibition ([2]; at 11.0 µM): 23%; growth inhibition ([2]; at 33.0 µM): 90% (active); growth inhibition ([2]; at 100.0 µM): 94% (active); growth inhibition ([3]; at 1.2 µM): 31%; growth inhibition ([3]; at 3.7 µM): 39%; growth inhibition ([3]; at 11.0 µM): 18%; growth inhibition ([3]; at 33.0 µM): 20%; growth inhibition ([3]; at 100.0 µM): 24%; growth inhibition ([4]; at 1.2 µM): 28%; growth inhibition ([4]; at 3.7 µM): 30%; growth inhibition ([4]; at 11.0 µM): 40%; growth inhibition ([4]; at 33.0 µM): 89% (active); growth inhibition ([4]; at 100.0 µM): 95% (active); growth inhibition ([5]; at 1.2 µM): 36%; growth inhibition ([5]; at 3.7 µM): 42%; growth inhibition [5, 17]: 27%; growth inhibition ([5]; at 11.0 µM): 73% (active); growth inhibition ([5]; at 33.0 µM): 95% (active); growth inhibition [5, 18]: 94% (active); growth inhibition ([5]; at 50.0 µM): 86% (active); growth inhibition ([5]; at 100.0 µM): 95% (active); growth inhibition ([6]; at 1.2 µM): 29%; growth inhibition ([6]; at 3.7 µM): 30%; growth inhibition [6, 17]: 19%; growth inhibition ([6]; at 11.0 µM): 40%; growth inhibition ([6]; at 33.0 µM): 90% (active); growth inhibition [6, 18]: 95% (active); growth inhibition ([6]; at 50.0 µM): 89.5% (active); growth inhibition ([6]; at 100.0 µM): 95% (active); growth inhibition ([7]; at 1.2 µM): 39%; growth inhibition ([7]; at 3.7 µM): 35%; growth inhibition ([7]; at 11.0 µM): 64%; growth inhibition ([7]; at 33.0 µM): 95% (active); growth inhibition ([7]; at 100.0 µM): 96% (active); growth inhibition [8, 17]: 6%; growth inhibition [8, 18]: 96% (active); growth inhibition ([8]; at 50.0 µM): 86.5% (active); growth inhibition ([9]; at 1.2 µM): 22%; growth inhibition ([9]; at 3.7 µM): 16%; growth inhibition ([9]; at 11.0 µM): 31%; growth inhibition ([9]; at 33.0 µM): 80% (active); growth inhibition ([9]; at 100.0 µM): 91% (active); growth inhibition [10, 17]: 7%; growth inhibition [10, 18]: 95% (active); growth inhibition ([10]; at 50.0 µM): 84.7% (active); growth inhibition ([11]; at 1.2 µM): 15%; growth inhibition ([11]; at 3.7 µM): 13%; growth inhibition [11, 17]: 22%; growth inhibition ([11]; at 11.0 µM): 56%; growth inhibition ([11]; at 33.0 µM): 91% (active); growth inhibition [11, 18]: 96% (active); growth inhibition ([11]; at 50.0 µM): 83.2% (active); growth inhibition ([11]; at 100.0 µM): 94% (active); growth inhibition ([12]; at 1.2 µM): 4%; growth inhibition ([12]; at 3.7 µM): 4%; growth inhibition ([12]; at 11.0 µM): 79% (active); growth inhibition ([12]; at 33.0 µM): 96% (active); growth inhibition ([12]; at 100.0 µM): 96% (active); growth inhibition ([13]; at 1.2 µM): 28%; growth inhibition ([13]; at 3.7 µM): 30%; growth inhibition ([13]; at 11.0 µM): 40%; growth inhibition ([13]; at 33.0 µM): 89% (active); growth inhibition ([13]; at 100.0 µM): 95% (active); growth inhibition ([14]; at 1.2 µM): 28%; growth inhibition ([14]; at 3.7 µM): 30%; growth inhibition ([14]; at 11.0 µM): 46%; growth inhibition ([14]; at 33.0 µM): 88% (active); growth inhibition ([14]; at 100.0 µM): 95% (active); growth inhibition [15, 17]: 42%; growth inhibition [15, 18]: 93% (active); growth inhibition ([15]; at 50.0 µM): 91% (active); growth inhibition ([16]; at 1.2 µM): 15%; growth inhibition ([16]; at 3.7 µM): 30%; growth inhibition ([16]; at 11.0 µM): 72% (active); growth inhibition ([16]; at 33.0 µM): 91% (active); growth inhibition ([16]; at 100.0 µM): 94% (active)

Reference: PubChem BioAssay (NCI)
